# Assay results published in publication PMC7862700, “An all-to-all approach to the identification of sequence-specific readers for epigenetic DNA modifications on cytosine”.
# Columns and labels:
# Test in all cases: DAPPL (digital affinity profiling via proximity ligation, sequencing); 10 mM Tris-HCl pH 7.5, 50 mM NaCl, 1 mM DTT, 4% glycerol, room temperature, 30 min; GST-TFs on glutathione beads, 16-mer random dsDNA library, 0.1% formaldehyde crosslink after washing; high values mean tight binding
# FLI1 = target: T1, FLI1 (Homo sapiens, UniProt Q01543 1-452); conditions: protein: recombinant; tags: N-terminal GST; dsDNA, one strand shown
# T1 sequence: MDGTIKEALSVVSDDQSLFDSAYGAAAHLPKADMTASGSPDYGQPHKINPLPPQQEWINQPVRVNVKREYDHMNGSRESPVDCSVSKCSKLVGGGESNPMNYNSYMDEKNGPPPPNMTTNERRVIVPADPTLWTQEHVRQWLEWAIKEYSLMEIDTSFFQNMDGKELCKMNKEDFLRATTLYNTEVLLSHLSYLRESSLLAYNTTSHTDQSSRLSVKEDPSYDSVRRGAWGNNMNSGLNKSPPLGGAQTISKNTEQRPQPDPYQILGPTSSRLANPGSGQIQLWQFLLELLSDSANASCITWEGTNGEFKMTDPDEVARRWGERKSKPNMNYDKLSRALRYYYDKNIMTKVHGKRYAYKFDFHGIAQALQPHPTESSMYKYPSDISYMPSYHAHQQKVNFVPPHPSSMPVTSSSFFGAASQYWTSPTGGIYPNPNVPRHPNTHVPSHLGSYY
# Procedure, shortened: (§1)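 Human transcription factors were made in yeast as GST fusions, captured on glutathione beads and barcoded with DNA. With a tag-only sample included, the pool was incubated with 200 nmole of a random double-stranded 16-mer DNA library in Tris/NaCl/DTT/glycerol buffer at room temperature for 30 min, then crosslinked with 0.1% formaldehyde after washing, ligated by proximity, amplified and sequenced. For binding signal, each hexamer's read frequency for a factor is divided by its frequency for the tag-only sample.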
# ELK1 = target: T2, ELK1 (Homo sapiens, UniProt P19419 1-428); conditions: protein: recombinant; tags: N-terminal GST; dsDNA, one strand shown
# T2 sequence: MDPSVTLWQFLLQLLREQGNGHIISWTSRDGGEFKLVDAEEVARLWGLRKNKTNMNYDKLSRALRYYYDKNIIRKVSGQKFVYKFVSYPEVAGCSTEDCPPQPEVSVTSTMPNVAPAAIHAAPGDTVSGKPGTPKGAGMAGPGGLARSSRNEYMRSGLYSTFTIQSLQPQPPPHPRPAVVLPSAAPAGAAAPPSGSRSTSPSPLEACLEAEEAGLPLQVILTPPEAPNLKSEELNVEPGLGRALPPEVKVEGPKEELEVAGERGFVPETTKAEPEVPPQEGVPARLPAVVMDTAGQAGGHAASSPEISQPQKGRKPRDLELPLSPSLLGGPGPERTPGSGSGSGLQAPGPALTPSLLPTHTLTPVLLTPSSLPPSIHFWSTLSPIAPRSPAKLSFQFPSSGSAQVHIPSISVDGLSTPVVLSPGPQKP
# Procedure, shortened: as §1
# GABPA = target: T3, GABPA (Homo sapiens, UniProt Q06546 1-454); conditions: protein: recombinant; tags: N-terminal GST; dsDNA, one strand shown
# T3 sequence: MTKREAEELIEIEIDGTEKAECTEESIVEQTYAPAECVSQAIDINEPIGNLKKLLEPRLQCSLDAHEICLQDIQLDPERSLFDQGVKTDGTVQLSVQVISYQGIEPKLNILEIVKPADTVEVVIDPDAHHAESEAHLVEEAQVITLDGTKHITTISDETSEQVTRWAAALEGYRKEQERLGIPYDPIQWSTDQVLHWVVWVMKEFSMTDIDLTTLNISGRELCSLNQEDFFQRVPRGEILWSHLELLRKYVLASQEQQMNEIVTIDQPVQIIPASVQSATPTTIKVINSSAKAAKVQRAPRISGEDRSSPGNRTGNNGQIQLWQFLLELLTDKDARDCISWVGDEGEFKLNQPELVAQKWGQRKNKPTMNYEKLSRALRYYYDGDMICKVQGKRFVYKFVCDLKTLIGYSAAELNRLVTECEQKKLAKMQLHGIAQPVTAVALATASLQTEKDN
# Procedure, shortened: as §1
# ERG = target: T4, ERG (Homo sapiens, UniProt P11308 1-479); conditions: protein: recombinant; tags: N-terminal GST; dsDNA, one strand shown
# T4 sequence: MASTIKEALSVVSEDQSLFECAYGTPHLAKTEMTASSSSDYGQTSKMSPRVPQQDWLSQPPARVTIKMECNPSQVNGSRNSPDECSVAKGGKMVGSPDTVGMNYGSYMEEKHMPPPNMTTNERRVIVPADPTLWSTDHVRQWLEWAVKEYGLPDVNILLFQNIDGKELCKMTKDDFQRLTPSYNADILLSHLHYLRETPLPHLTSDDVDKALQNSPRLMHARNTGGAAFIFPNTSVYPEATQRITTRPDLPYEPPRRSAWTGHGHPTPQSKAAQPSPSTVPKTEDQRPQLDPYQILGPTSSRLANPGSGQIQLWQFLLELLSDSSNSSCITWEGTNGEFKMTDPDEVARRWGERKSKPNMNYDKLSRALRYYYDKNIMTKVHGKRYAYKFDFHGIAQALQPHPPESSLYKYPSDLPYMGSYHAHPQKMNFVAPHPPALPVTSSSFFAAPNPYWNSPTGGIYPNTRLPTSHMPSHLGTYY
# Procedure, shortened: as §1
# ELF1 = ELF1 (Homo sapiens, UniProt P32519 1-619); conditions: protein: recombinant; tags: N-terminal GST; dsDNA, one strand shown
# Procedure, shortened: as §1
# EHF = target: T5, EHF (Homo sapiens, UniProt Q9NZC4 1-300); conditions: protein: recombinant; tags: N-terminal GST; dsDNA, one strand shown
# T5 sequence: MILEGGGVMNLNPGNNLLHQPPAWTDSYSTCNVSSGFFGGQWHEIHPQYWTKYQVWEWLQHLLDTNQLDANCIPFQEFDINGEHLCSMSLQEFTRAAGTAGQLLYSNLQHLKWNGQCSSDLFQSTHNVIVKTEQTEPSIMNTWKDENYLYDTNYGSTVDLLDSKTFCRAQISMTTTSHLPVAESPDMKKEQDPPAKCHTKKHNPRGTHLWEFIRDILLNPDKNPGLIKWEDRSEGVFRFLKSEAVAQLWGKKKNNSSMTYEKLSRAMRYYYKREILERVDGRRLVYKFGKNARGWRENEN
# Procedure, shortened: as §1
# SPI1 = SPI1 (Homo sapiens, UniProt P17947 1-270); conditions: protein: recombinant; tags: N-terminal GST; dsDNA, one strand shown
# Procedure, shortened: as §1
# SPIB = SPIB (Homo sapiens, UniProt Q01892 1-262); conditions: protein: recombinant; tags: N-terminal GST; dsDNA, one strand shown
# Procedure, shortened: as §1
# ELK3 = target: T6, ELK3 (Homo sapiens, UniProt P41970 1-407); conditions: protein: recombinant; tags: N-terminal GST; dsDNA, one strand shown
# T6 sequence: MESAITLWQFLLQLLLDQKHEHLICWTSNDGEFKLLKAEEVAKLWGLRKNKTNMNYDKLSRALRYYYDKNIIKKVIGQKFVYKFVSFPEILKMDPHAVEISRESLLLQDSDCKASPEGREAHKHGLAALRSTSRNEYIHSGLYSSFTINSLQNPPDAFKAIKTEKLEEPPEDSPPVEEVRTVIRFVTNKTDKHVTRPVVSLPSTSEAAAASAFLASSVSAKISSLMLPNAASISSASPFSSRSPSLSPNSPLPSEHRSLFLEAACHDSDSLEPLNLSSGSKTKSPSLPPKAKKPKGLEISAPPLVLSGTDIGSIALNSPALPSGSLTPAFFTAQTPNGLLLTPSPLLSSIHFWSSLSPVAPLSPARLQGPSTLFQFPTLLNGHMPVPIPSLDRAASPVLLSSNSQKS
# Procedure, shortened: as §1
# FEV = target: T7, FEV (Homo sapiens, UniProt Q99581 1-238); conditions: protein: recombinant; tags: N-terminal GST; dsDNA, one strand shown
# T7 sequence: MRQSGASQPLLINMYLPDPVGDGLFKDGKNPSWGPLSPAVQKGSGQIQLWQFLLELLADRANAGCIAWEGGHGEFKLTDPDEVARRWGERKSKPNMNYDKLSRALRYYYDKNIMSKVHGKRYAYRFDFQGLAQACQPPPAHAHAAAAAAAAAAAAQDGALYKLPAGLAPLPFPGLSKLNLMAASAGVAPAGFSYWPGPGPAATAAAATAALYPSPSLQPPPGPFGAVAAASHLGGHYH
# Procedure, shortened: as §1
# ETV5 = ETV5 (Homo sapiens, UniProt P41161 1-510); conditions: protein: recombinant; tags: N-terminal GST; dsDNA, one strand shown
# Procedure, shortened: as §1
# HSF1 = HSF1 (Homo sapiens, UniProt Q00613 1-529); conditions: protein: recombinant; tags: N-terminal GST; chain copies: 3; dsDNA, one strand shown
# Procedure, shortened: as §1
# SPIC = target: T8, SPIC (Homo sapiens, UniProt Q8N5J4 1-248); conditions: protein: recombinant; tags: N-terminal GST; dsDNA, one strand shown
# T8 sequence: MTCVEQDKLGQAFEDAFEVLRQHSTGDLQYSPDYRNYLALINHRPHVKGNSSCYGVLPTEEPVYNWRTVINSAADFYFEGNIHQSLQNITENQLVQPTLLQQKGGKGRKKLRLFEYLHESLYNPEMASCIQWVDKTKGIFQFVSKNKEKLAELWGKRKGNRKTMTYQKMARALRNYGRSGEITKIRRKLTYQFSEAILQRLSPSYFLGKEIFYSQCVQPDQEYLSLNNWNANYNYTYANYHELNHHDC
# Procedure, shortened: as §1
# ELF4 = ELF4 (Homo sapiens, UniProt Q99607 1-663); conditions: protein: recombinant; tags: N-terminal GST; dsDNA, one strand shown
# Procedure, shortened: as §1
# ELK4 = target: T9, ELK4 (Homo sapiens, UniProt P28324-2 1-405); conditions: protein: recombinant; tags: N-terminal GST; dsDNA, one strand shown
# T9 sequence: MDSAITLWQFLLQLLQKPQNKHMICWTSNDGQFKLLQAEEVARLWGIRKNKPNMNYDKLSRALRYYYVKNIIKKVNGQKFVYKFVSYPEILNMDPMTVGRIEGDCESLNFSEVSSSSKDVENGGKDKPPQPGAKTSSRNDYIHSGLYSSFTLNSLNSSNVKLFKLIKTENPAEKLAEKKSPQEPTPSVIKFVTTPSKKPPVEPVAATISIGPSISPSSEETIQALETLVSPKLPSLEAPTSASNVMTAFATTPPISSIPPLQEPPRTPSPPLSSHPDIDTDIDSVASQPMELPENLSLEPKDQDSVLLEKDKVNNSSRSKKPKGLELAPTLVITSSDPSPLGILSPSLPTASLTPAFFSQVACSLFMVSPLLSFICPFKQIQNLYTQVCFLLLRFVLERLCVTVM
# Procedure, shortened: as §1
# ETV2 = target: T10, ETV2 (Homo sapiens, UniProt O00321 1-342); conditions: protein: recombinant; tags: N-terminal GST; dsDNA, one strand shown
# T10 sequence: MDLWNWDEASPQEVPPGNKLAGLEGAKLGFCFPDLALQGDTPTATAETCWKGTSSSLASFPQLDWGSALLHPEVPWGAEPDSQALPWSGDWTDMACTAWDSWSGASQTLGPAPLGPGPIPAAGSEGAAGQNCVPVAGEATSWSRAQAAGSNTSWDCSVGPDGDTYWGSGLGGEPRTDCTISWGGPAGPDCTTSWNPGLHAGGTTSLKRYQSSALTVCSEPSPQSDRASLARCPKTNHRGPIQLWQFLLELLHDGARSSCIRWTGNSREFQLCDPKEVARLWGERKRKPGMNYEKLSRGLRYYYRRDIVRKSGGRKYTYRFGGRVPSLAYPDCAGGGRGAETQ
# Procedure, shortened: as §1
# ELF3 = target: T11, ELF3 (Homo sapiens, UniProt P78545 1-371); conditions: protein: recombinant; tags: N-terminal GST; dsDNA, one strand shown
# T11 sequence: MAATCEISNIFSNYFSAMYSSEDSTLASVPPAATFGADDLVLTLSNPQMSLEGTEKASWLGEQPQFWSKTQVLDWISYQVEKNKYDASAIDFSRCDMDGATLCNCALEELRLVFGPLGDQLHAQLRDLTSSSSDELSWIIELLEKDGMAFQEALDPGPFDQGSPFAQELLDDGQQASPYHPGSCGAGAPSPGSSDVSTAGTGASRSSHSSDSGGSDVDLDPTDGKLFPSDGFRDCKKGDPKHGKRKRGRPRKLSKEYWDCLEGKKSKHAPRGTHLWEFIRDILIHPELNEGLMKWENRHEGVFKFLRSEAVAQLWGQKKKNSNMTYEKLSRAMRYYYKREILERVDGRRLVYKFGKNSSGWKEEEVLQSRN
# Procedure, shortened: as §1
# CRX = CRX (Homo sapiens, UniProt O43186 1-299); conditions: protein: recombinant; tags: N-terminal GST; dsDNA, one strand shown
# Procedure, shortened: as §1
# ETV1 = ETV1 (Homo sapiens, UniProt P50549 1-477); conditions: protein: recombinant; tags: N-terminal GST; dsDNA, one strand shown
# Procedure, shortened: as §1
# SPIB, sequence (Q01892 whole entry): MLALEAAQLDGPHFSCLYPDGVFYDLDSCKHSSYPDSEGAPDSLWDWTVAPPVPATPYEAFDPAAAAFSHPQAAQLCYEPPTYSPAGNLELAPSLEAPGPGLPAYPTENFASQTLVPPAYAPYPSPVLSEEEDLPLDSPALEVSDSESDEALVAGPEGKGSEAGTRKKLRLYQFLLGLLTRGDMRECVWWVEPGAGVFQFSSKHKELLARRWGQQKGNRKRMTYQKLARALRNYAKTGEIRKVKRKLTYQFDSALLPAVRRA
# ETV5, sequence (P41161 whole entry): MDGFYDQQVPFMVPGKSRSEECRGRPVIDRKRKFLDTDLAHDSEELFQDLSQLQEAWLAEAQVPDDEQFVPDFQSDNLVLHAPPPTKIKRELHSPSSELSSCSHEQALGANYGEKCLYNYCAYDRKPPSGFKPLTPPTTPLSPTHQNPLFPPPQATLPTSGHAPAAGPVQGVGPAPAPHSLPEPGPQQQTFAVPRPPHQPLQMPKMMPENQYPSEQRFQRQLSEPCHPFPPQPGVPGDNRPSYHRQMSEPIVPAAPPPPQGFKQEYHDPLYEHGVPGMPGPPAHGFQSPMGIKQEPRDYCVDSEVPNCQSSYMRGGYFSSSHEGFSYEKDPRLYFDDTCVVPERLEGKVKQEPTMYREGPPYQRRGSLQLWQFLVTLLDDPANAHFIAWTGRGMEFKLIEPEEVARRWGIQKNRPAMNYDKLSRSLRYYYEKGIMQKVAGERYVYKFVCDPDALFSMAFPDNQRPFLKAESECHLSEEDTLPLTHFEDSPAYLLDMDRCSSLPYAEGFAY
# ELF4, sequence (Q99607 whole entry): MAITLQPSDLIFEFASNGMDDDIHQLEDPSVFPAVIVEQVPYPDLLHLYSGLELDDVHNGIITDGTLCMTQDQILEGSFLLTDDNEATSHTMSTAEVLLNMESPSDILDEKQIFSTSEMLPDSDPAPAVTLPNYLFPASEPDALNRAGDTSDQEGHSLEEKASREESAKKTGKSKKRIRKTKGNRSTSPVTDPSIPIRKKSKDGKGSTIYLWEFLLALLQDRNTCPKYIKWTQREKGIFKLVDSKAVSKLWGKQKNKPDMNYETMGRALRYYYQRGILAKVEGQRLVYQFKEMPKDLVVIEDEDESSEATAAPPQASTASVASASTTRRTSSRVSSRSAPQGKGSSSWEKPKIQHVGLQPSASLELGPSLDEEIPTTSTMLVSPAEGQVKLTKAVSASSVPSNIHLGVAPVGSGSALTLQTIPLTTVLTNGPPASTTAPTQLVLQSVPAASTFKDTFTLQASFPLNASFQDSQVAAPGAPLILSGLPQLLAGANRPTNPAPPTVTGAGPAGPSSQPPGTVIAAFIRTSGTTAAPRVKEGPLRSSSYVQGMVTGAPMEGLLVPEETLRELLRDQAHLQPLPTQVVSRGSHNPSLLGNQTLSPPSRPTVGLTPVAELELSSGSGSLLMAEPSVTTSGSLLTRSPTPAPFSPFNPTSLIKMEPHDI
# ELF1, sequence (P32519 whole entry): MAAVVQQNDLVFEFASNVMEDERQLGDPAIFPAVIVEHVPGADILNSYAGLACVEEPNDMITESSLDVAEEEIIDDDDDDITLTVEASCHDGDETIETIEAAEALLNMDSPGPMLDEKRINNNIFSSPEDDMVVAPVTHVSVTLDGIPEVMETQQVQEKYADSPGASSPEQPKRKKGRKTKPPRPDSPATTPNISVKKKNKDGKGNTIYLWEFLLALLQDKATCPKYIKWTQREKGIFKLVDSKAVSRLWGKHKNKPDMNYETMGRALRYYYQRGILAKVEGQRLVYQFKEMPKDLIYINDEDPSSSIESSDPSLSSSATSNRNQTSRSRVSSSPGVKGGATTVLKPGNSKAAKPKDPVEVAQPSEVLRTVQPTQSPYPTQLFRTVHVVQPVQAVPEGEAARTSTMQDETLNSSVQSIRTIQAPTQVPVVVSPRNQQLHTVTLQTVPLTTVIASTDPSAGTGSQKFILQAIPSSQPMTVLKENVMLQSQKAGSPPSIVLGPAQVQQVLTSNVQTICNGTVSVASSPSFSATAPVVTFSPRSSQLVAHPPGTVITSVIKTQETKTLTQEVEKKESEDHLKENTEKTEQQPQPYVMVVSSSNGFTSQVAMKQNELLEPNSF
# HSF1, sequence (Q00613 whole entry): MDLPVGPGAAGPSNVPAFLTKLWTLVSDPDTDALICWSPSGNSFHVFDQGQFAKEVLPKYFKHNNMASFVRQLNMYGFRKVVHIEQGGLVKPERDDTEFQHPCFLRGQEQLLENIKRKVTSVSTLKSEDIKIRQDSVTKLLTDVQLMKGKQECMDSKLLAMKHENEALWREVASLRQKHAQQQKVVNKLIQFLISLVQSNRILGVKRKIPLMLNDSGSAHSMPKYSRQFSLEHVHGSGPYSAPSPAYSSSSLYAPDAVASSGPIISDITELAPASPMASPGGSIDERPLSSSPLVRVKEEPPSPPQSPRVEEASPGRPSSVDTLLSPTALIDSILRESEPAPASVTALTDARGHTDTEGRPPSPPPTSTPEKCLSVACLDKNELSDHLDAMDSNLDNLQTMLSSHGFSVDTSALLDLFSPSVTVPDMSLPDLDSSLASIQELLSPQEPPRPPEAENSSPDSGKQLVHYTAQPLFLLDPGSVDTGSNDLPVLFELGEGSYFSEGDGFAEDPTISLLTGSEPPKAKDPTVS
# CRX, sequence (O43186 whole entry): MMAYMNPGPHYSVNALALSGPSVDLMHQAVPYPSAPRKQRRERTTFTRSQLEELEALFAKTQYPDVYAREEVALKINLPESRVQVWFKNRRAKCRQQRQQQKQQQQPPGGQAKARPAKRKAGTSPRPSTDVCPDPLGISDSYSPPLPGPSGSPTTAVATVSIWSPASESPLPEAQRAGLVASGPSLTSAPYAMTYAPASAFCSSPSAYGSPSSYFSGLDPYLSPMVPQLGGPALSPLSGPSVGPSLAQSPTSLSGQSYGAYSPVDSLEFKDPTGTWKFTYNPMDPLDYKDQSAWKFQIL
# ETV1, sequence (P50549 whole entry): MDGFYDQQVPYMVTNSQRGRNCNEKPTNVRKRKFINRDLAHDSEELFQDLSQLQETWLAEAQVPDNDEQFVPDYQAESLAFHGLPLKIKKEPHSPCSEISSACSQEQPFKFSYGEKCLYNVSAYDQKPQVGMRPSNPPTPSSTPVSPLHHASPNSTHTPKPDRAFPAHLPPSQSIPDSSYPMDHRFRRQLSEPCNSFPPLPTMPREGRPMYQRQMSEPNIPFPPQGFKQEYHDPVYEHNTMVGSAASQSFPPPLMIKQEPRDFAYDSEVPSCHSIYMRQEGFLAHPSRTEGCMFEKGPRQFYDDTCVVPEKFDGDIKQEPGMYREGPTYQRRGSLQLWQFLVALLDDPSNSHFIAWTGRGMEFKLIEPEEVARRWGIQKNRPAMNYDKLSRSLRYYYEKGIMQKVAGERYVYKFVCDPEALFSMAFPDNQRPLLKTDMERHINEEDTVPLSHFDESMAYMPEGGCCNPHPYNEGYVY
sequence,measurement,setting,value
ACACTA,binding signal,FLI1,"1.11 fold enrichment (6-mer frequency, TF over GST control)"
same,binding signal,ELK1,"1.17 fold enrichment (6-mer frequency, TF over GST control)"
same,binding signal,GABPA,"1.13 fold enrichment (6-mer frequency, TF over GST control)"
same,binding signal,ERG,"1.12 fold enrichment (6-mer frequency, TF over GST control)"
same,binding signal,ELF1,"1.19 fold enrichment (6-mer frequency, TF over GST control)"
same,binding signal,EHF,"1.15 fold enrichment (6-mer frequency, TF over GST control)"
same,binding signal,SPI1,"1.11 fold enrichment (6-mer frequency, TF over GST control)"
same,binding signal,SPIB,"1.09 fold enrichment (6-mer frequency, TF over GST control)"
same,binding signal,ELK3,"1.1 fold enrichment (6-mer frequency, TF over GST control)"
same,binding signal,FEV,"1.14 fold enrichment (6-mer frequency, TF over GST control)"
same,binding signal,ETV5,"1.14 fold enrichment (6-mer frequency, TF over GST control)"
same,binding signal,HSF1,"1.12 fold enrichment (6-mer frequency, TF over GST control)"
same,binding signal,SPIC,"1.14 fold enrichment (6-mer frequency, TF over GST control)"
same,binding signal,ELF4,"1.13 fold enrichment (6-mer frequency, TF over GST control)"
same,binding signal,ELK4,"1.16 fold enrichment (6-mer frequency, TF over GST control)"
same,binding signal,ETV2,"1.1 fold enrichment (6-mer frequency, TF over GST control)"
same,binding signal,ELF3,"1.19 fold enrichment (6-mer frequency, TF over GST control)"
same,binding signal,CRX,"1.11 fold enrichment (6-mer frequency, TF over GST control)"
same,binding signal,ETV1,"1.03 fold enrichment (6-mer frequency, TF over GST control)"
